Screens as filed in PubChem BioAssay.
GLS inhibitor: blocks human kidney-isoform glutaminase activity | GLS enzymatic activity, qHTS titration | O94925 | 410,000 tested, 0.21% active | Potency, µM (doses to about 45.5 µM), inactives show at the highest dose activity change, negative = inhibition, hits mostly inhibitors; further: potency means the concentration at half of the fitted maximal effect; on the % scale 0 is the no-effect control and ±100 the full control effect
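Human kidney-isoform GLS in 45 mM KH2PO4 pH 8.2, 0.02% Tween-20, with compound, started with 1mM L-Glutamine (added stock). Glutamate oxidase/HRP/Amplex red coupled fluorescence read at start and after 30 min at RT.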
GLP1R inv ag: GLP-1 receptor (human) inverse agonism; AID 624417; 410,000 tested, 1.6% active; Potency, µM (series often up to 38.3 µM), inactives show at the top dose activity change, negative = inhibition, hits mostly inhibitors; HEK293 GLP-1R CRE-luciferase, luminescence, 24 h; GLP-1R form is constitutively active; P43220; further: potency means the concentration at half of the fitted maximal effect; on the % scale 0 is the no-effect control and ±100 the full control effect; nearly all actives have a fitted effect of over 55% in size
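Using stably transfected HEK293 (constitutively active GLP-1R, cAMP-luciferase reporter), compounds were incubated 24 hr and luciferase measured by luminescence.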
GLP1R ag: GLP-1 receptor (human) agonism | HEK293 GLP-1R CRE-luciferase, luminescence, 4-6 h; cells express a hypersensitive GLP-1R form | 380,000 tested, 0.007% active | Potency, µM (top dose mostly 45.6 µM), for the others: at the highest dose activation, usual class: activators | P43220 | AID 624172; further: potency means the concentration at half of the fitted maximal effect; % of control where 0% means no effect
hERG WT inh: blocks the wildtype human KCNH2 potassium channel; Q12809; U2OS, BacMam KCNH2, thallium flux FluxOr; hits give low values; activity change, % at 1.84 µM; 340,000 tested, 0.37% active; AID 720551;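 active means maximum activity change below -70%; inconclusive means maximum activity change between -70% and -50%; inactive means maximum activity change above -50%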; further: on the % scale 0 is the no-effect control and ±100 the full control effect
Target sequence (Q12809 whole entry, looked up): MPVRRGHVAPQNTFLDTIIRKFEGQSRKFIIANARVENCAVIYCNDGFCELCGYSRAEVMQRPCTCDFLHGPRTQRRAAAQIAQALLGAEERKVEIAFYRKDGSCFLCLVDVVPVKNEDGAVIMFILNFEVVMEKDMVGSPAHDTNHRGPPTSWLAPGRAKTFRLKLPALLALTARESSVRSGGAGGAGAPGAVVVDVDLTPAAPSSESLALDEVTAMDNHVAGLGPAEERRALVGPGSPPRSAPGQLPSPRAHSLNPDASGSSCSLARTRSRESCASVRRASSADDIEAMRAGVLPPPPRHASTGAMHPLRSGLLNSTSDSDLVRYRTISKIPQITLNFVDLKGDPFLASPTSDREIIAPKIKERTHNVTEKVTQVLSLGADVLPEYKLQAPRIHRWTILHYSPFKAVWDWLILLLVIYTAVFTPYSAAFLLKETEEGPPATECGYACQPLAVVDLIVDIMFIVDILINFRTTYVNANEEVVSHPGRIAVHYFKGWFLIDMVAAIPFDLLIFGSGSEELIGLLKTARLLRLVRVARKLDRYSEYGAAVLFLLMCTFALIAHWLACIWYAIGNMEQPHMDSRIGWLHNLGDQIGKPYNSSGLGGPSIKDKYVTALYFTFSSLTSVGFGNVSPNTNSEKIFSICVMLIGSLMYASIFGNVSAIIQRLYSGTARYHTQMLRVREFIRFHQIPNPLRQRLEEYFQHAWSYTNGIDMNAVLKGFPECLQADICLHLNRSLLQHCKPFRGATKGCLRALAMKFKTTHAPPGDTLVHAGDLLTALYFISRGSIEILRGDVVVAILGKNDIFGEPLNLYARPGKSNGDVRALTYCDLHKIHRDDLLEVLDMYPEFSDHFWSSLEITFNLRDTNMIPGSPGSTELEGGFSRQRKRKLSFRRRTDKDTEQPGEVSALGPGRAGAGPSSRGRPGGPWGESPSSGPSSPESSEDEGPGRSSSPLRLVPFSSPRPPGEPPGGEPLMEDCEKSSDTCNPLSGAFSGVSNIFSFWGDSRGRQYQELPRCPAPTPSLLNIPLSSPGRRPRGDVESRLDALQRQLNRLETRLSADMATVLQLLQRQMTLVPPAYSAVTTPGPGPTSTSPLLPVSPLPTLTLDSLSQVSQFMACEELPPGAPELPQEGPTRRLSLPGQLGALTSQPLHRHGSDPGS
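U2OS cells were transduced with wild-type KCNH2 virus (2.03 x 10^8 / mL) for 4 h at room temperature, then cultured overnight at 37 C. Thallium flux was read with FluxOr dye. Rate constants were normalized to DMSO controls.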
HEK293 tox: cytotoxicity in counter-screen for GLP-1R inverse agonists; Potency, µM (doses to about 38.3 µM), for inactives: at the highest dose activity change, negative = inhibition, usual class: inhibitors; 410,000 tested, 0.13% active; HEK293 cAMP-luciferase reporter cells, luminescence, 24 h; AID 624418;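 further: loss of luciferase light is scored as toxicity; potency means the concentration at half of the fitted maximal effect; on the % scale 0 is the no-effect control and ±100 the full control effect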
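A 23 nL compound transfer followed 12 hours of cell culture at 37 deg C; exposure then lasted 24 hr. Luciferase assay detection reagent was dispensed and plates read for luminescence after a 12 min room-temperature wait.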
KCNH2 3.1 inh: KCNH2 3.1 (human) potassium channel inhibition. U2OS KCNH2 3.1, thallium flux FluxOr; hits give low values. activity change, % (tested at about 1.8 µM). 340,000 tested, 0.95% active. AID 720553;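 active means maximum activity change below -70%; inconclusive means maximum activity change from -70% to -50%; inactive means maximum activity change above -50%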;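 further: thallium influx rate constant from kinetic fluorescence after stimulation buffer; on the % scale 0 is the no-effect control and ±100 the full control effect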
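Virally transduced U2OS (3.1 isoform, 4 h infection in dark at RT) → overnight 37 C → FluxOr + Red40 in HBSS/HEPES, 45 min → stimulation buffer, 2 min kinetic read → rate constant vs DMSO controls.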
The depositor's hits bear a star; u = inconclusive; x = no result shown; [ ] = dose if it differs, or a comment. This is a sample that favours compounds with a hit; in the whole collection about 2.8% have one here. Unless noted, the call rests on the fitted dose curve; in most records, active means well fitted curve in the direction sought with a large enough effect; inconclusive means small, poorly fitted or top-dose-only effect, or another doubt; inactive means no such curve, though single readings can be large; an effect the other way counts as inactive or inconclusive.

SMILES	GLS inhibitor	GLP1R inv ag	GLP1R ag	hERG WT inh	HEK293 tox	KCNH2 3.1 inh
O=C1CC(N(CCc2ccccc2)C(=S)Nc2ccccc2)C(=O)N1c1ccccc1 (centres undefined)	0.7%	u	-33.9%	-0.2	-21.1%	16.0
COc1ccc(Cc2c(-c3cccc(Cl)c3)nc3cc(C)c(Br)c(C)n23)c(C)c1	-2.4%	8.91µM*	-0.8%	x	0.3%	x
CCOC(=O)C1(CCc2ccccc2)CCN(C2Cc3ccccc3C2)CC1	0.4%	-26.2%[7.66 µM]	7.3%	u	1.1%[7.66 µM]	-78.9*
CC(OC(=O)c1ccccc1C(=O)N(C)C1CCCCC1)C(=O)NC1(C#N)CCCCC1 (centres undefined)	3.7%	8.6%	6.8%	-2.9	-2.0%	5.2
Cc1cc(C)c(N2CCN(S(=O)(=O)N3CCCCCC3)CC2)c(C)c1	3.2%	10µM*	-17.7%	-7.8	18.2%	11.1
CN1CCN(c2ccccc2NC(=O)c2ccc(-c3ccc(Cl)c(Cl)c3)o2)CC1	-1.3%	-4.5%	0.7%	-25.5	3.4%	u
Cc1ccc(Nc2ccc(N3CCN(c4ccc([N+](=O)[O-])cc4)CC3)nn2)cc1	3.2%	1.7%	6.3%	-85.5*	-9.6%	-108.9*
Cc1ccc(NC(=O)Cc2ccc(Cl)cc2)nc1	-0.6%	-14.7%	6.6%	5.3	7.4%	1.1
Cc1ccc(C2=NOC(C)(c3nnc(-c4ccc(Cl)cc4)o3)C2)cc1 (centres undefined)	-4.0%	6.6%	-4.5%	4.7	-12.7%	-4.1
Cc1ccc(C(=O)C(C)OC(=O)C2CCN(c3ccc(C(F)(F)F)cn3)CC2)cc1C (centres undefined)	-0.7%	u	-10.5%	1.5	-0.8%	-17.9
Cc1ccc(-n2sc3ccccc3c2=O)cc1S(=O)(=O)N1CCCCC1	6.31µM*	-22.7%	0.3%	-2.5	-14.8%	-7.5
O=C(Cc1c[nH]c2ccccc12)OCC(=O)c1ccccc1	18.7%	12.6µM*	1.7%	1.5	0.7%	-2.1
CCN1CCN(C(=O)c2ccc3c(=O)n(Cc4ccccc4OC)c(=S)[nH]c3c2)CC1	11.2µM*	-10.9%	-0.9%	8.2	4.6%	1.9
Cc1cc(N/C=C\c2nnnn2-c2ccc(F)cc2)no1	6.0%	-20.3%	2.2%	-120.8*	12.9%	5.5
COc1ccc2nc(N3C(=O)C(O)=C(C(=O)c4ccco4)C3c3ccc(C)o3)sc2c1 (centres undefined)	10µM*	-25.1%	13.2%	1.8	5.5%	6.3
C[C@H](NC(=O)c1ccco1)C(=O)Nc1cc(S(=O)(=O)N2CCCC2)ccc1OCC(F)(F)F	-7.2%	20.1%	7.3%	0.5	11.5%	7.0
CCn1c(=NC(=O)CSC(C)=O)sc2cc(F)ccc21	0.2%	-2.7%	-35.5%	-14.2	9.9%	-2.1
Cc1ccc2nc(SCC(=O)NCc3ccc(F)cc3)nc(=O)n2c1	-0.6%	13.3%	-5.0%	-5.9	-4.8%	6.9
COc1ccc(C)cc1S(=O)(=O)Nc1cc(Cl)ccc1Cl	-9.8%	8.91µM*	-33.7%	5.6	11.0%	-15.9
Cc1ccc(C(=O)NCCN2C3=NC[C@H](C)N3C[C@H]2Cc2ccc(O)cc2)cc1Br	7.1%	-18.0%	10.7%	-8.8	0.0%	-15.8
COc1cc2c(cc1OC)-c1cc(Nc3ccc(C(=O)O)cc3)nc(=O)n1CC2	90.9%	83.9%	16.1%	7.2	-0.6%	-93.0*
OC(c1ccccc1)C(NCCNCc1ccccc1)c1ccccc1 (centres undefined)	0.7%	7.94µM*	11.0%	-4.2	-1.7%	-38.7
CCCc1n[nH]c(=S)n1Cc1ccco1	8.1%	15.4%	-1.7%	-9.0	7.2%	-1.5
COc1ccc(CN(C)C(=O)c2ccc(Cl)c(S(=O)(=O)NCc3cccnc3)c2)cc1F	2.0%	-27.7%	20.1%	3.2	-33.4%	-15.7
Nc1c(C(=O)NCCc2ccccc2)sc2nc(N3CCOCC3)c3c(c12)CCCC3	1.8%	8.91µM*	21.5%	-12.0	19.4%	-8.0
SMILES	GLS inhibitor	GLP1R inv ag	GLP1R ag	hERG WT inh	HEK293 tox	KCNH2 3.1 inh
O=C(/C=C1\OCc2ccccc21)c1ccccc1	x	-1.9%	x	x	-0.1%	x
COc1ccc(C(=O)N2CC(=O)Nc3ccc(C)cc3C2c2ccc(F)cc2)c(OC)c1 (centres undefined)	-19.9%	u	x	x	-9.8%	x
O=C(NNc1ccc(F)cc1)c1c(F)cccc1Cl	-19.8%	1.12µM*	0.1%	2.2	-24.5%	6.9
COc1ccccc1CNC(=O)CCS(=O)(=O)Cc1ccc(C)cc1	-5.2%	-13.6%	6.1%	10.2	3.6%	25.9
CCCCn1c2ccc(F)cc2c2nnc(SCCN(CC)CC)nc21	-14.9%	20.6%	7.9%	x	1.6%	x
COc1ccccc1CN(C)CC(=O)NC(=O)NC1CCCCC1	-7.7%	4.47µM*	14.0%	3.9	5.7%	2.1
CN(C)CCCN(C(=O)CCc1ccccc1)c1nc2c(F)cccc2s1	-2.6%	0.0%	5.4%	-30.6	-41.2%	-70.7*
FC(F)(F)c1ccc(CN2C[C@@H]3C(c4ccccc4)C4(c5cccnc5)CC3(C4)[C@H]2c2ccccc2)cc1 (some centres undefined)	-2.1%	11.2µM*	-0.8%	x	6.5%	x
CC1(c2nnc(-c3ccc(Cl)cc3)o2)CC(c2ccc(Cl)cc2)=NO1 (centres undefined)	0.2%	-5.2%	-3.0%	2.8	-11.2%	-161.9*
CC(C)SC1=NC(C)(C)C=C(/C=C/c2c(Cl)cccc2Cl)N1	-3.8%	2.82µM*	-12.7%	6.1	-5.8%	-1.1
O=C(Cc1ccc(Br)cc1)OCC(=O)N1CCCCCC1	-3.4%	0.8%	2.0%	-0.2	-2.1%	-0.1
Cc1ccc(C(=O)CSc2nc(-c3ccccc3)cc(=O)[nH]2)cc1	-13.2%	7.8%	5.2%	-91.4*	-5.4%	0.1
Cc1cc(=O)n2c(C(=O)Nc3ccc(Br)cc3)c(C(=O)Nc3ccccc3)sc2n1	-0.3%	-5.5%	x	x	-7.0%	x
CC(C)(C)CC(=O)OCC(=O)[C@@]12OC(C)(C)O[C@@H]1C[C@H]1[C@@H]3CCC4=CC(=O)C=C[C@]4(C)[C@@]3(F)[C@@H](O)C[C@]12C	-17.0%	x	-2.7%	x	x	x
COc1ccc(CCNC(=O)c2ccc3c(=O)n4c(nc3c2)CCC4)cc1OC	-3.2%	19.1%	12.7%	-2.9	-2.7%	-20.3
